Test results taken from PubChem BioAssay (NCI).
The panel holds about 79,000 compounds, 15% with a hit somewhere; the sample as a whole holds those more often. Rule as the data show it: active = growth inhibition above about 70%; inactive = the rest.

Experiments:
[1] = NCI Yeast Anticancer Drug Screen. Data for the rad50 strain (AID 155);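 also: 0% = growth of vehicle-only cultures of the same strain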; details: S. cerevisiae rad50 strain growth inhibition; at 50.0 µM; active compounds read high
In short: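 A DNA repair-deficient yeast mutant serves as the test organism; compound-induced growth inhibition is calculated against vehicle-treated cells.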

[2] = NCI Yeast Anticancer Drug Screen. Data for the mec2-1 strain (AID 157); details: S. cerevisiae mec2-1 strain, at 50.0 µM, active compounds read high
In short: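 Compounds were applied to mec2-1 yeast cells. Their growth was then compared with that of vehicle-treated cultures to give growth inhibition.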

[3] = NCI Yeast Anticancer Drug Screen. Data for the sgs1 mgt1 strain (AID 161);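 also: 0% = growth of cultures given vehicle only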; details: S. cerevisiae sgs1 mgt1 strain, at 50.0 µM, active compounds read high
In short: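 Compounds are added to genetically altered yeast, and growth is compared with cultures given vehicle alone to give percent inhibition.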

[4] = NCI Yeast Anticancer Drug Screen. Data for the cln2 rad14 strain (AID 165);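 also: 0% = growth equal to vehicle treated cultures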; details: S. cerevisiae cln2 rad14 strain, at 50.0 µM, active compounds read high
In short: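 Strain: cln2 rad14 yeast, altered in cell cycle control and DNA damage repair. Read-out: growth inhibition vs vehicle.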

[5] = NCI Yeast Anticancer Drug Screen. Data for the bub3 strain (AID 167); details: S. cerevisiae bub3 mutant strain, at 50.0 µM, active compounds read high
In short: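 Inhibition values come from growth of compound-treated mutant yeast normalised to vehicle-treated controls.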

[6] = NCI Yeast Anticancer Drug Screen. Data for the mlh1 rad18 strain (AID 175); details: S. cerevisiae mlh1 rad18 strain growth inhibition; at 50.0 µM; active compounds read high
In short: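 A repair-deficient yeast strain is exposed to test compound, and growth is scored relative to vehicle-treated controls.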

Measured: growth inhibition

O=S(=O)(N1CCCCC1)N1CCCCC1
inactive: [1] 2.3% | [2] -0.85% | [3] 0.85% | [4] 8.85% | [5] 10.2% | [6] -2.4%

Cc1nc2c(N)cc(Cl)cc2[nH]1
inactive: [1] 13.2% | [2] 13.3% | [3] 19.6% | [4] 8.25% | [5] -7.3% | [6] 7.75%

Nc1ccc(Br)c2ccccc12
inactive: [1] 33.4% | [2] 22.1% | [3] 16.8% | [4] 19.4% | [5] 27.3% | [6] 46.4%

COC(=O)CCC(=O)c1ccc2c(c1)CC1(C2)Cc2ccc3c(c2C1)CCCC3=O (stereo unspecified)
inactive: [1] -10.9% | [2] -27.1% | [3] -14.1% | [4] 5.9% | [5] -13.6% | [6] -4.25%

O=C(O)/C=N\Nc1nc2ccccc2[nH]1
inactive: [1] -1.85% | [2] -5.95% | [3] 1.9% | [4] -11.1% | [5] -8.05% | [6] 6.8%

O=C1NC(=O)c2ccc(Br)c3cccc1c23
inactive: [1] 17.9% | [2] 18.9% | [3] 16.1% | [4] 21.6% | [5] 19.9% | [6] 1.75%

CC(=O)n1cc(CS)c(=O)[nH]c1=O
inactive: [1] -6.2% | [2] 1.2% | [3] -2.5% | [4] -15.2% | [5] -2.6% | [6] -19.4%

CC(=O)Nc1nc(C)c(CC/C=C/c2ccc([N+](=O)[O-])cc2)c(Cl)n1
inactive: [1] 8.9% | [2] 32.9% | [3] 38% | [4] -6.35% | [5] 27.2% | [6] 53%

CNN=C(C)C
inactive: [1] -2.15% | [2] 3.8% | [3] -3.4% | [4] -4.8% | [5] 2.5% | [6] -19.3%

O=c1[nH]c(=S)[nH]n1C(=S)n1[nH]c(=S)[nH]c1=O
inactive: [1] 5.35% | [2] -2.65% | [3] 8.7% | [4] -7.8% | [5] 13.1% | [6] 9.6%

COC(=O)/C=C(C)/C=C/c1cc(C(C)=O)c(C)o1
inactive: [1] -2.25% | [2] -2.95% | [3] 7.85% | [4] -12.3% | [5] 29.6% | [6] -7.05%

Cc1cc(C)c(C(=O)O)c(C)c1Br
inactive: [1] -3% | [2] -27.4% | [3] -4.85% | [4] -34.6% | [5] 9.1% | [6] 4.5%

CCOc1cc(/C=N/NC(=O)N(c2ccccc2)c2ccccc2)ccc1O
inactive: [1] 4.25% | [2] -8.6% | [3] 25.6% | [4] 12.8% | [5] 24.6% | [6] 7.35%

O=C(CC(c1ccccc1)C(Br)(c1ccccc1)[N+](=O)[O-])c1ccccc1 (stereo unspecified)
inactive: [1] 11.8% | [2] -0.45% | [3] -2.75% | [4] 22.2% | [5] -3.4% | [6] -5.8%

CN(C)c1ccc(/C=N/NC(=O)c2ccc(N)cc2)cc1
inactive: [1] 1.35% | [2] 5.15% | [3] -12.7% | [4] -12.4% | [5] -2.4% | [6] 14.3%

COC(=O)C(/C(=N\NC(N)=S)C(=O)Nc1ccccc1[N+](=O)[O-])c1cnc2ccccc2n1 (stereo unspecified)
inactive: [1] 5% | [2] -14.7% | [3] -8.55% | [4] 2.1% | [5] -19.1% | [6] -18.7%

CC1CN(C(=O)C2CCCN(CCc3ccccc3)C2)CC(C)O1 (stereo unspecified)
inactive: [1] 25.4% | [2] 2.65% | [3] 52.7% | [4] 14.8% | [5] 2% | [6] 22.7%

CC(C)CC(NC(=O)CNC(=O)CNC(=O)OCc1ccccc1)C(=O)O (stereo unspecified)
inactive: [1] -0.1% | [2] 7.75% | [3] -2.1% | [4] -21.8% | [5] -0.9% | [6] 10.8%

CCC(=O)Oc1ccc(OCc2ccccc2)cc1
inactive: [1] -28.3% | [2] -57.8% | [3] -31.4% | [4] -4% | [5] -16.9% | [6] -25.9%

Nc1cc(=O)n(Cc2ccco2)c(=S)[nH]1
inactive: [1] 19.8% | [2] -16.6% | [3] 9.35% | [4] 2.75% | [5] -7.95% | [6] -8%

CCOC(=O)C12CCC(=O)CC1(O)CCC1(C2)OCCCO1 (stereo unspecified)
inactive: [1] 10.1% | [2] -15.9% | [3] -17.9% | [4] -21.8% | [5] 10.9% | [6] 3.85%

Cc1cc2cc(Cl)ccc2nc1C(=O)c1ccccc1
inactive: [1] -5.75% | [2] -24.4% | [3] -3.3% | [4] 17.7% | [5] -6.65% | [6] -18.7%

COc1ccc(N=C2C(=Nc3ccc(OC)cc3)N(c3ccccc3[N+](=O)[O-])C(=S)N2c2ccc(OC)cc2)cc1
inactive: [1] 3.6% | [2] -24% | [3] 10.7% | [4] -49.5% | [5] -1.35% | [6] -10.9%

O=S(NOCc1ccccc1)c1ccccc1 (stereo unspecified)
inactive: [1] 13.3% | [2] 24.2% | [3] 3.95% | [4] -31.8% | [5] -6% | [6] 9.75%

COC(=O)c1ccc(N=Nc2ncc(CC(NC(C)=O)C(=O)OC)[nH]2)cc1 (stereo unspecified)
inactive: [1] -16.9% | [2] -46.9% | [3] 20.9% | [4] -34.5% | [5] 4.2% | [6] -13.4%

O=C(O)C(Cc1ccc(O)cc1)NC(=O)C(CSC(c1ccccc1)(c1ccccc1)c1ccccc1)NC(c1ccccc1)(c1ccccc1)c1ccccc1 (stereo unspecified)
inactive: [1] 3.75% | [2] 30.9% | [3] 11.5% | [4] -2.35% | [5] -4.55% | [6] 23%

CCCCCCCCCCCCCCCCCC(=O)OCC(O)CO (stereo unspecified)
inactive: [1] -2.85% | [2] -16.8% | [3] 2.85% | [4] 7.2% | [5] -0.45% | [6] 7%

CCC(=O)Oc1ccc(C(C)(C)C)cc1
inactive: [1] -5.85% | [2] -3.75% | [3] 1.95% | [4] -2.25% | [5] 11.1% | [6] 1.1%

Nc1c(Cl)ncnc1Cl
inactive: [1] -13.8% | [2] 8.3% | [3] -16.4% | [4] -0.65% | [5] 19.7% | [6] -39.7%

CC(=O)Oc1ccc(C(c2ccc(OC(C)=O)cc2)c2ccccn2)cc1
inactive: [1] 18.3% | [2] -0.6% | [3] -9.25% | [4] -62.4% | [5] -40.9% | [6] -22.9%

CCCCCCCC/C=C/CCCCCCCC(=O)NN(C)C
inactive: [1] -1.4% | [2] -7.6% | [3] -0.5% | [4] -59.2% | [5] -3.95% | [6] -11.3%

CC(O)C1CCCCC1O (stereo unspecified)
inactive: [1] 5.15% | [2] -28.3% | [3] -2.85% | [4] -8.65% | [5] -9.6% | [6] -11.3%

O=C1OCC2CC1C(=O)O2 (stereo unspecified)
inactive: [1] -7.65% | [2] 0.3% | [3] 5.95% | [4] 4.7% | [5] -3.6% | [6] 6.65%

CCC1(C2C=COC=C2)NC(=O)NC1=O (stereo unspecified)
inactive: [1] -14.1% | [2] 3.8% | [3] -8.35% | [4] 6.45% | [5] -4.75% | [6] -2%

CC(C)CCCC(C)C1CCC2C3CCC4CC5(C)C(CC4(C)C3CCC12C)C(=O)C5(Cl)Cl (stereo unspecified)
inactive: [1] 13.2% | [2] -2.7% | [3] -22.4% | [4] 0% | [5] -3.55% | [6] -27.9%

Cc1cc2c(=O)cc(-c3ccccc3Cl)oc2c(C(=O)O)c1C
inactive: [1] -3.1% | [2] -10.3% | [3] -4.45% | [4] 8.2% | [5] -2.75% | [6] -18.6%

COC1=CC(=O)C=C(C)C1=O
inactive: [1] 19.4% | [2] -11.9% | [3] -8.1% | [4] 29.7% | [5] 4% | [6] 2%

CCCc1nc(NC#N)nc(C(=O)NC23CC4CC(CC(C4)C2)C3)c1C
inactive: [1] -8.2% | [2] -13.2% | [3] 7.4% | [4] 8.4% | [5] -7.2% | [6] -9.35%

Nc1cccc(S(=O)(=O)Nc2c(N)nc(SCC(=O)O)[nH]c2=O)c1
inactive: [1] -15% | [2] -15.8% | [3] -19.7% | [4] -9.3% | [5] 11.9% | [6] 21.6%

CC1OC(OCC2OC(Oc3ccc4c(=O)c(-c5ccc6c(c5)OCO6)coc4c3)C(O)C(O)C2O)C(O)C(O)C1O (stereo unspecified)
inactive: [1] 15.1% | [2] 3.15% | [3] 12.6% | [4] 28.1% | [5] 20.4% | [6] 8.85%

Cc1ccc(NC(=S)NCCc2ccccn2)cc1C
inactive: [1] 29.2% | [2] 13.8% | [3] 28.9% | [4] 1.45% | [5] 21.3% | [6] 21.6%
